Rows were chosen to be rich in hits. Some 10% of all compounds tested hit in one or more screens of this group.
Lamin A splicing – LMNA splicing modulation. HeLa LMNA splicing GFP/RFP minigene ratio, 48 h. Potency, µM (highest dose often 46.1 µM), without a hit: top-dose ratio change, negative = inhibition, usual class: inhibitors. 200,000 compounds, 0.01% hits. AID 1487; active = well fitted inhibition curve with a large enough effect in the signal ratio, with a control signal flat, not every such curve was filed as active; inconclusive = small, poorly fitted or top-dose-only effect, or effect the other way, or a change in a side signal; the % refers to the signal ratio; note: potency is the fitted concentration of half-maximal effect
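Read-out is the ratio of GFP to DsRed2 object intensity, acquired by 488 nm laser-scanning cytometry on HeLa lamin A-EGFP minigene reporter cells. Compound incubation 48 hrs at 37 °C in Opti-MEM with 2% FBS; DMSO 0.5% final.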
PNC inhibitor – blocks assembly of the perinucleolar compartment; activity change (PNC), negative = inhibition, % at 10 µM; 140,000 compounds, 3.1% hits; PC3M PTB-GFP, PNC prevalence imaging, 16 h; hits give low values;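 active = readout at or below -70, meaning at least 70% loss of cells showing the perinucleolar compartment, a nuclear body marking cancer cells; inconclusive = readout between -30 and a set limit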;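 note: plate controls were DMSO wells for no effect and camptothecin positive control wells for full effect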
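Read-out is percentage of cells bearing a perinucleolar compartment, from automated 20x imaging of fixed, Hoechst-stained PC3M PTB-GFP cells. Cells were seeded 4 h, then exposed 16 h to compound (23 nl of library stock) in duplicate plates.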
ALDH1A1 block – blocks purified human ALDH1A1 activity; P00352; Purified ALDH1A1, NADH fluorescence, propionaldehyde substrate; Potency, µM (series often up to 75.3 µM), without a hit: top-dose activity, negative = inhibition, most hits filed as inhibitors; 220,000 compounds, 7.3% hits; AID 1030;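 note: potency is the fitted concentration of half-maximal effect; plate controls were no enzyme wells and a reference inhibitor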
Target sequence (P00352 whole entry, looked up): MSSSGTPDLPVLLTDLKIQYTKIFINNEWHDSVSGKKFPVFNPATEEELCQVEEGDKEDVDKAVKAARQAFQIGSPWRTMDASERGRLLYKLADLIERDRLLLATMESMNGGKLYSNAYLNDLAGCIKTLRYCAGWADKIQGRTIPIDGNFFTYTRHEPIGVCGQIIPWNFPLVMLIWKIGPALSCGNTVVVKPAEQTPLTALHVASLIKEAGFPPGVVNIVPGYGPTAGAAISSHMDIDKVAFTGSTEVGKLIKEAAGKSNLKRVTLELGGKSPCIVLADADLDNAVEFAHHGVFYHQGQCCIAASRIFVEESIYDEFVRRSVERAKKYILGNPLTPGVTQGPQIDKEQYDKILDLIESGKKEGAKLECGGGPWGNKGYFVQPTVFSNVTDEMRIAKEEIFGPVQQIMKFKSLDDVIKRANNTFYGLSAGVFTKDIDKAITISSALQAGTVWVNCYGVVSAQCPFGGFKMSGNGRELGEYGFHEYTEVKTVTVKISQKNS
HPGD inh – blocks human HPGD enzyme activity; purified HPGD, NADH fluorescence kinetic, PGE2 substrate; Potency, µM, inactives show top-dose activity change, negative = inhibition, most hits filed as inhibitors; 150,000 compounds, 4.3% hits; note: potency is the fitted concentration of half-maximal effect
Target sequence (P15428 whole entry, looked up): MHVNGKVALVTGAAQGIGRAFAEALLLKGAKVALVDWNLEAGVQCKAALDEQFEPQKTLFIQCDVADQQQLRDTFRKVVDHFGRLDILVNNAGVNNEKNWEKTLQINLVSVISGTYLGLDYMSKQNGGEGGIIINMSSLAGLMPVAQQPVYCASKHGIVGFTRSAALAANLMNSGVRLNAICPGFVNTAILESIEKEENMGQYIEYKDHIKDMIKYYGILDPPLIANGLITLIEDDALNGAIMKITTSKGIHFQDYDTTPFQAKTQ
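NADH formation kinetics: reaction with 30 uM PGE2 and 1 mM NAD+ (final), 20 nM enzyme, Tris-HCl pH 8 with Tween 20, after 15 min compound preincubation at room temperature. Fluorescence change, last versus first of five reads.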
KinaseGlo FLuc – Kinase-Glo luciferase inhibition (counter-screen) | Potency, µM (top dose mostly 38.3 µM), for inactives: top-dose activity change, negative = inhibition, usual class: inhibitors | Q27757 | AID 1379 | Kinase-Glo luciferase, ATP luminescence, 8 min | 200,000 compounds, 0.28% hits; active = well fitted inhibition curve with a large enough effect; inconclusive = small, poorly fitted or top-dose-only effect; note: potency is the fitted concentration of half-maximal effect; nearly all actives have a fitted effect of over 60% in size
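Luminescence was the read-out, taken after 8-minute incubation at ambient temperature. Luciferase turned over luciferin with 10 uM ATP in imidazole pH 7.2 buffer containing KCl, MgCl2, Tween 20 and BSA.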
Active calls of the source: *; ? = inconclusive; nt = no result given; [ ] = remark or other dose. Unless noted, calls come from the whole dose curve; as a rule, active = well fitted inhibition curve with a large enough effect (not every such curve was filed as active); inconclusive = small, poorly fitted or top-dose-only effect, or another doubt; inactive = no such curve, though single readings can be large or run the other way. Unless noted, % is set by controls: 0 for no effect and ±100 for the full control effect.

SMILES	Lamin A splicing	PNC inhibitor	ALDH1A1 block	HPGD inh	KinaseGlo FLuc
O=C(O)CC1=C(O)C(=O)N(c2ccccc2)C1c1ccccc1 (stereo not given)	8%	-18	6.3µM*	-16%	4%
O=c1cc[nH]c(=S)[nH]1	nt	nt	-4%	-10%	-12%
COc1cc(CN(C(=O)c2ccccc2[N+](=O)[O-])c2ccccn2)cc(OC)c1OC	1%[46 µM]	nt	nt	nt	nt
CCN1CCCc2cc(CN(CCN3CCOCC3)C(=S)Nc3ccc(OC)c(OC)c3)ccc21	8%[46 µM]	nt	3.2µM*	nt	0%
O=C(CSc1nnc(-c2cccnc2)n1Cc1ccco1)c1ccccc1	15%	16	?	16µM*	-6%
O=C(NCc1ccccc1)NC1COc2ccccc2C1 (stereo not given)	3%[46 µM]	nt	nt	nt	nt
Cc1occc1C(=O)NCCCCc1ccccc1	11%	?	18µM*	20µM*	8%
O=C(ON=C1CCN(S(=O)(=O)c2ccccc2)CC1)c1ccc(F)cc1	5%	-100*	2%	-9%	-3%
O=C1C[C@@H](O)[C@@H](O)[C@@H]2[C@H]3C(=O)N(c4ccc(F)cc4F)C(=O)[C@@H]3CC[C@@H]12	nt	nt	5%[13.5 µM]	nt	nt
CC(=O)OC[C@@H]1O[C@H](CCO/N=C\[C@@H](C)[C@H](OCc2ccccc2)C(C)C)C=C[C@@H]1OC(C)=O	nt	nt	8%[13.5 µM]	nt	nt
CC(Oc1ccc(-n2cnnn2)cc1)C(=O)O (stereo not given)	27%[46 µM]	nt	15%	nt	1%
O=C(COc1ccc(S(=O)(=O)N2CCCC2)cc1Cl)NCc1ccco1	-2%	7	?	-5%	-1%
Cc1cc(-c2csc(NC(=O)c3ccc(=O)n(C)n3)n2)c(C)n1CC1CCCO1 (stereo not given)	-3%	?	20µM*	-10%	-14%
Cc1cc(C(C)(C)C)c(OCCCN2CCOCC2)c(C(C)(C)C)c1	nt	nt	0%[13.5 µM]	-8%	-1%[7.66 µM]
COC(=O)N1CCC2(CC1)CN(C(=O)Nc1cccc(F)c1)C2	nt	nt	24%	-12%	-2%
O=C(COc1ccc(Br)cc1Br)NC1CCCC1	nt	nt	-4%	nt	2%
COc1cc2c(cc1OC)/C(=C/C#N)NC(C)(C)C2	-4%	?	2µM*	-21%	-3%
O=C1CC(SC(=NCc2ccc3c(c2)OCO3)Nc2ccccc2)C(=O)N1 (stereo not given)	-2%	-115*	?	-2%	-4%
Cc1ccccc1N1C(=O)c2cccc3c(N(C)CCO)ccc(c23)C1=O	-10%	-80*	?	-19%	1%
COc1cc(C(=O)Nc2ccc3c(c2)N(C(=O)CCN(C)C)c2ccccc2CC3)cc(OC)c1OC	?	nt	1%	nt	2%
CCNc1ncc2nc(-c3ccccc3)c(=O)n(CCOC)c2n1	-10%	nt	?	nt	nt
CC(C)NC(=O)c1cc2ccccc2o1	-9%	11	11%	-12%	0%
COc1ccc(C2C(C#N)=C(N)OC3=C2C(=O)CCC3)cc1OC (stereo not given)	3%[46 µM]	nt	0%	nt	2%
O=S(=O)(/N=C(\Sc1ccc(Cl)cc1)c1ccccc1)c1ccccc1	16%	25	-19%	20µM*	-8%
CCN(CC)C(=O)COc1ccc(-c2nnc(Nc3ccc(OC)c(C(=O)NC)c3)c3ccccc23)cc1	nt	nt	25µM*	nt	nt
SMILES	Lamin A splicing	PNC inhibitor	ALDH1A1 block	HPGD inh	KinaseGlo FLuc
CC(C)c1cccc2nc3c(c(C(C)(C)C)c12)Cn1c-3cccc1=O	nt	nt	?	?	-1%
CCCCCSc1nc2c(c(=O)[nH]c(=O)n2C)n1C(C)C	-3%	-119*	?	-24%	-1%
COc1ccc(NS(=O)(=O)c2cccc(-c3nnc(-c4ccccc4)o3)c2)cc1	?	-12	?	-25%	-5%
OC1(c2cccc(C(F)(F)F)c2)CCN(Cc2nnnn2Cc2ccccc2)CC1	?	nt	-13%	nt	2%
Cc1ccccc1C(=O)Nc1nc(=S)ss1	-7%	?	3.2µM*	14µM*	-3%
Cc1ccc(S(=O)(=O)NCC(=O)N2CCCC2)cc1	12%	22	3%	-5%	0%
Cn1c(C(=O)Nc2ccc(OC(F)(F)F)cc2)cc2c(=O)n3ccccc3nc21	6%[46 µM]	nt	nt	nt	nt
CCOC(=O)C1=C([Si](C)(C)C)c2ccccc2N(S(=O)(=O)C(F)(F)F)C1C(=O)OCC (stereo not given)	nt	nt	?	-26%	-1%[39.9 µM]
COc1cc(SC)ccc1C(=O)NCc1ccc(C)cc1	-1%	89	?	20µM*	1%
O=C(O/N=C(\c1ccccc1)c1ccccn1)c1ccc(Cl)c(Cl)c1	-4%	-107*	?	-24%	7%
CNCC/C=C1/c2ccccc2CSc2ccccc21	?	3	-15%	0%	4%
O=C(NCC1CCCO1)/C(=C/c1ccccc1)NC(=O)c1ccccc1 (stereo not given)	nt	nt	?	nt	2%
Cc1ccc(NS(=O)(=O)c2ccc(Br)s2)cc1S(=O)(=O)N1CCOCC1	nt	nt	11µM*	nt	1%
Cc1cccc(N2CCN(C(=O)Cn3ncc4c([nH]c5ccccc54)c3=O)CC2C)c1 (stereo not given)	19%[46 µM]	nt	nt	nt	nt
CCc1c(C)nc2ncnn2c1N1CCC(C(=O)N2CCN(c3ccc(F)cc3)CC2)CC1	?	26	?	-13%	-5%
Fc1cc(F)c(F)c(SCCc2ccncc2)c1F	?	?	7.9µM*	?	-1%
C=CC1=C2C=C(C3CC3)N(CCCN(CC)CC)C=C2C(=O)C(C)(OC(=O)c2ccco2)C1=O (stereo not given)	?	nt	7%[13.5 µM]	0%	-3%[7.66 µM]
O=Cc1ccc(N2CCCCC2)cc1	9%[46 µM]	nt	1.6µM*	nt	-2%
Cc1c(N=Nc2c(-c3ccc([N+](=O)[O-])cc3)[nH]n(C(N)=S)c2=O)cccc1[N+](=O)[O-]	nt	nt	22µM*	nt	-2%
Cn1cnnc1SCC(=O)c1ccc2c(c1)CCCC2	14%	17	32µM*	-13%	1%
O=S(=O)(c1ccccc1)c1ccccc1/C=N\O	?	-96*	-1%	-27%	0%
COc1ccc(CNC(=O)c2ccc3nc(CCc4ccccc4)oc3c2)c(OC)c1	8%[46 µM]	nt	nt	nt	nt
COc1ccc(OC)c(C2C(C(C)=O)=C(O)C(=O)N2Cc2cccnc2)c1 (stereo not given)	-4%	-26	28µM*	-12%	-1%
CCOC(=O)C1(CCCc2ccccc2)CCN(C(=O)CCc2cnn(C)c2)CC1	5%[46 µM]	nt	?	nt	1%
CCC1=C2CC[C@H]3C(=O)NC(=O)[C@H]3[C@H]2[C@@]2(C)C(=O)N(CC3CC3)C(=O)N2C1=O	nt	nt	-2%	-8%	-6%
SMILES	Lamin A splicing	PNC inhibitor	ALDH1A1 block	HPGD inh	KinaseGlo FLuc
O=C(O)CNC(=O)C1COc2ccccc2O1 (stereo not given)	-10%	16	5%	-4%	1%
Cn1cc([N+](=O)[O-])c(C(=O)Nc2cc(Oc3ccccc3)cc([N+](=O)[O-])c2)n1	?	-125*	?	-24%	-2%
COc1ccccc1C(C)NCC(=O)Nc1ccccc1C(F)(F)F (stereo not given)	-2%	-116*	-5%	?	-3%
Cc1cc(NC(=O)c2ccc3c(c2)C(=O)N(CCC(C)C)C3=O)no1	0%	-9	?	0%	-3%
C=CCNC(=O)c1ccccc1NC(=O)c1ccccc1C	-10%	-100*	?	-8%	-1%
COc1ccc(CNC(=O)c2csnn2)cc1	-2%	-16	25µM*	-19%	1%

Screening results: PubChem BioAssay, National Center for Advancing Translational Sciences (NCATS)
